Laboratory results from the supplement of paper PMC6658780.
Counter-ions that a name gives are not always drawn. ± gives the standard deviation of the averaged measurements.

Assays:
[1] = test system: Klebsiella pneumoniae KPC-119; assay: percent growth inhibition of drug alone vs DMSO control; higher = more growth inhibition; settings: antibiotic (0.125x MIC): none (0.1% DMSO)
[2] = test system: Klebsiella pneumoniae KPC-119; assay: percent growth inhibition of drug + antibiotic vs DMSO control; higher = more growth inhibition
[3] = antibiotic (0.125x MIC): colistin, 20 µM
[4] = antibiotic (0.125x MIC): colistin, 7 µM

| Compound | percent growth inhibition of drug alone ([1]; 7 µM) [%] | percent growth inhibition of drug alone ([1]; 20 µM) [%] | percent growth inhibition [2, 3] [%] | percent growth inhibition [2, 4] [%] | percent growth inhibition ([2]; antibiotic (0.125x MIC): gentamicin, 7 µM) [%] |
| --- | --- | --- | --- | --- | --- |
| Clc1ccc(CCC(Cn2ccnc2)Sc2c(Cl)cccc2Cl)cc1 (stereo not drawn) [Butoconazole nitrate] | -1.2 ± 2.2 | 2.34 ± 3.2 | 6.76 ± 0.1 |  |  |
| CC(C)(C)CC(C)(C)c1ccc(OCCOCC[N+](C)(C)Cc2ccccc2)cc1 [Benzethonium chloride] | 2.21 ± 0.87 | 2.03 ± 2.5 | 97.15 ± 0.41 | 4.69 ± 10 |  |
| CO[C@@]1(NC(=O)Cc2cccs2)C(=O)N2C(C(=O)O)=C(COC(N)=O)CS[C@@H]21 [Cefoxitin sodium salt] | 5.37 ± 2 | 7.08 ± 6.2 |  |  | 8.4 ± 13 |
| CCOC(=O)OC(C)OC(=O)[C@@H]1N2C(=O)[C@@H](NC(=O)[C@H](N)c3ccccc3)[C@H]2SC1(C)C (stereo partly drawn) [Bacampicillin hydrochloride] | 0.511 ± 1.4 | -0.333 ± 0.47 |  | -4.19 ± 0.78 |  |
| COc1nc(C)nc(Cl)c1NC1=NCCN1 [Moxonidine] | -0.572 ± 3.2 | -0.25 ± 3.1 | -7.57 ± 6.4 |  |  |
| CN(C)CCOC(c1ccc(Cl)cc1)c1ccccn1 (stereo not drawn) [Carbinoxamine maleate salt] | -6.88 ± 0.94 | -3.08 ± 0.79 | -10.7 ± 4.1 |  |  |
| CC(C)NC[C@H](O)COc1ccc(CC(N)=O)cc1 [(S)-(-)-Atenolol] | 0.932 ± 4.5 | -0.0403 ± 1.4 | -1.42 ± 6 |  |  |
| CN(C(=O)CN(CCO)CC(=O)N(C)C(C)(C)Cc1ccccc1)C(C)(C)Cc1ccccc1 [Oxethazaine] | -4 ± 0.52 | -5.74 ± 4.4 | 95.6 ± 1.6 | 4.52 ± 0.46 |  |
| C[C@@H]1CN(c2c(F)c(N)c3c(=O)c(C(=O)O)cn(C4CC4)c3c2F)C[C@H](C)N1 [Sparfloxacin] | 33.5 ± 3.3 | 99.04 ± 0.49 | 99.2 ± 0.83 | 99.4 ± 0.42 |  |
| CCCCOC(=O)c1ccc(N)cc1 [Butamben] | -0.672 ± 3.4 | -0.688 ± 0.36 | 3.33 ± 3 |  |  |
